The list is not random: actives were taken first. Their share in the collection is about 12%.
JMJD2A Tudor inh: qHTS Assay for Inhibitors of JMJD2A-Tudor Domain | Lysine-specific demethylase 4A (Homo sapiens), O75164 | AlphaScreen JMJD2A-Tudor / H3K4me3 peptide binding | Potency, µM (doses to about 114 µM), for the others: at the highest dose activity change, negative = inhibition, hits mostly inhibitors | 390,000 tested, 4.4% active; also: % is scaled to controls: 0 for no effect and ±100 for the full control effect; nearly all actives have a fitted effect of over 50% in size
G9a block: qHTS Assay for Inhibitors of Histone Lysine Methyltransferase G9a. 350,000 tested, 8.8% active. Histone-lysine N-methyltransferase EHMT2 (Homo sapiens), Q96KQ7. G9a H3K9 monomethylation, AlphaScreen, 2 h. Potency, µM (series often up to 102 µM), for inactives: at the top dose activity, negative = inhibition, most hits filed as inhibitors; also: % is scaled to controls: 0 for no effect and ±100 for the full control effect; nearly all actives have a fitted effect of over 75% in size
Target sequence (Q96KQ7 913-1193 limits assumed): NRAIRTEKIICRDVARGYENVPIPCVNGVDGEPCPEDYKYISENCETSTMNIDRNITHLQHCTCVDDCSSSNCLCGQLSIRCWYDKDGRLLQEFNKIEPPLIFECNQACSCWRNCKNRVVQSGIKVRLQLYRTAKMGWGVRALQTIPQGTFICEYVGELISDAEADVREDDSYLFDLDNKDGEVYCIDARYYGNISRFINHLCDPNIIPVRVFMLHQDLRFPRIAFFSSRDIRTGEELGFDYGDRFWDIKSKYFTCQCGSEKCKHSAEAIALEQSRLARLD
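Using a bead-based AlphaScreen, monomethylated H3K9 product from 2 h room-temperature reactions (G9a 20 nM, peptide 500 nM, SAM 20 uM) was detected with 0.5 ug/mL rabbit anti-H3K9me1 antibody.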
BAZ2B block: qHTS Assay for Inhibitors of BAZ2B; Bromodomain adjacent to zinc finger domain protein 2B (Homo sapiens), Q9UIF8; AlphaScreen BAZ2B-H3K14Ac peptide displacement; Potency, µM (series often up to 114 µM), without a hit: at the top dose activity change, negative = inhibition, usual class: inhibitors; 360,000 tested, 4.4% active; also: % is scaled to controls: 0 for no effect and ±100 for the full control effect; nearly all actives have a fitted effect of over 60% in size
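Compounds, titrated to a top concentration of 110 uM, were incubated 30 min at room temperature with preformed BAZ2B/acetyl-K14 H3 peptide complex (50 nM each). Proximity signal was measured by AlphaScreen after 20 min with beads.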
HP1b chromo inh: HTS for Inhibitors of HP1-beta Chromodomain Interactions with Methylated Histone Tails; Chromobox protein homolog 1 (Homo sapiens), P83916; AlphaScreen HP1-beta / biotin-H3K9me3 peptide binding; Potency, µM (highest dose often 114 µM), inactives show top-dose activity change, negative = inhibition, actives largely listed as inhibitors; 390,000 tested, 0.56% active; AID 540317, 2011; also: nearly all actives have a fitted effect of over 70% in size
Target sequence (P83916 whole entry, looked up): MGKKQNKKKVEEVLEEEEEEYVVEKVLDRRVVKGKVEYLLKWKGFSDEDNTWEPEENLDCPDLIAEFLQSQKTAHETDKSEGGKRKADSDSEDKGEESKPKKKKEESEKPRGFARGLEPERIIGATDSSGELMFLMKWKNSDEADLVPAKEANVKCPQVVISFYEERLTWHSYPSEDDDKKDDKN
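HP1-beta protein (50 nM final) preincubated 30 min at room temperature with biotinylated H3(1-18)K9me3 peptide (50 nM) in PBS pH 7.4, 0.01% Tween-20, then compound added for 30 min. AlphaScreen streptavidin donor/nickel chelate acceptor beads (10 ug/mL final), 30 min dark, luminescence read.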
PLK1 PBD block: qHTS for Inhibitors of PLK1-PDB (polo-like kinase 1 - polo-box domain): Primary Screen; 360,000 tested, 2.8% active; Serine/threonine-protein kinase PLK1 (Homo sapiens), P53350; Plk1 PBD binding of FITC phosphopeptide, fluorescence polarization; Potency, µM, without a hit: max response, negative = inhibition, most hits filed as inhibitors; also: series mostly up to about 57 µM; % is scaled to controls: 0 for no effect and ±100 for the full control effect; nearly all actives have a fitted effect of over 65% in size
Sfp inh: qHTS Assay for Inhibitors of Bacillus subtilis Sfp phosphopantetheinyl transferase (PPTase). 4'-phosphopantetheinyl transferase ffp (Bacillus subtilis), Q9F4F7. Biochemical Sfp PPTase activity, qHTS. Potency, µM, for the others: largest response in the series, negative = inhibition, actives largely listed as inhibitors. 310,000 tested, 3.5% active;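 also: the enzyme is Sfp with the accession as filed and its product quenches rhodamine fluorescence; 0% = enzyme reaction without inhibitor and -100% = no enzyme wells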
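Sfp 15 nM + cpd, 15 min RT; start w/ rhodamine-CoA 5 uM, BHQ-2-YbbR 12.5 uM (final); 50 mM Hepes pH 7.6, 10 mM MgCl2, 0.01% NP-40, 0.01% BSA; read 525/598 nm at 0 and 30 min.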
An asterisk follows results filed as active; ? = inconclusive; . = no result shown; ! = repeats disagree; [ ] = dose if it differs, or a comment. Calls follow the shape of the dose curve; as a rule, active = well fitted curve in the direction sought with a large enough effect; inconclusive = small, poorly fitted or top-dose-only effect, or another doubt; inactive = no such curve, though single readings can be large; an effect the other way counts as inactive or inconclusive. Potency is read from the fitted curve at half-maximal effect.

SMILES | JMJD2A Tudor inh | G9a block | BAZ2B block | HP1b chromo inh | PLK1 PBD block | Sfp inh
O=c1[nH][nH]c2c1[C@H](c1ccc(F)cc1)O[C@H](CCC(F)(F)F)C2 | . | . | . | . | 7.5µM* | .
C=CCC1C=CC(Oc2ccc(OC)cc2)C(COC(=O)c2ccc(Br)cc2)O1 (centres undefined) | . | . | . | . | . | 1%
CC1=CC(c2ccccc2)n2nc(N3C(=O)c4ccccc4C3=O)nc2N1 (centres undefined) | -30% | -2%[12.7 µM] | -37% | 30% | -16% | -8%
CCc1c(C)sc(NC(=O)OC)c1C(=O)N1CCCCC1 | -17% | ? | -3% | -9% | ? | 50µM*
Cc1c(O)ccc(-c2[nH]ncc2-c2nc3ccccc3s2)c1O | ? | 12%[12.7 µM] | -29% | 35% | -1% | -3%
Cc1ccc(-c2c(CN3CCN(c4cccc(C)c4C)CC3)csc2C)cc1 | -32% | ? | -36% | 37% | . | .
CC(C)(Oc1ccc(F)cc1)C(=O)OCC(=O)c1ccc(S(C)(=O)=O)cc1 | -15% | . | . | 29% | -11% | .
COc1cc(C2C(C(=O)c3ccco3)=C(O)C(=O)N2CCc2ccccc2)ccc1O (centres undefined) | ? | 40µM* | ? | 16% | -3% | 5%
COC(=O)c1sc(NC(=O)c2ccco2)nc1C | -8% | 26% | -3% | 20% | -4% | 12%
CCc1ccc(NC(=O)CSc2nc(C)cc(COC)c2C#N)cc1 | -4% | -1%[59 µM] | -2% | 40% | . | .
C[C@]12c3[nH]c4ccccc4c3CCN1C(=O)C(CC(=O)NCCc1ccccn1)C[C@@H]2C(=O)N1CCOCC1 (some centres undefined) | -2% | . | . | 16% | 6% | .
COc1ccc(N2CCN(C(=O)c3cc(S(=O)(=O)N4CCCCCC4)ccc3OC)CC2)cc1 | ? | 50µM* | ? | ? | -1% | .
On1c(-c2ccccc2Cl)nc2ccccc21 | 6% | -2% | -3% | 21% | -10% | 16%
Nc1ccccc1SCc1csc(-c2ccc(Cl)cc2)n1 | 32% | 35µM* | 13% | 62% | 9.5µM* | 14µM*
CCc1nnc(NC(=O)CSc2nnc(COc3ccccc3C)o2)s1 | -8%[57.1 µM] | 50µM* | 0% | 56% | -17% | ?
Cc1ccc2nc(NC(=O)CCCc3nc4ccccc4s3)sc2c1 | -30% | ? | -6% | 38% | ? | -22%
OCC1=C[C@@H](O)[C@@H]2C=CO[C@@H](OC3O[C@H](CO)[C@@H](O)[C@H](O)[C@H]3O)[C@H]12 (some centres undefined) | . | . | . | . | . | 5%
Oc1ccc(-c2csc(Nc3cccc4ccccc34)n2)cc1O | 40µM* | 13µM* | 35µM* | ? | 19µM* | 50µM*
COc1ccc(NC(=O)CS(=O)(=O)c2ccc(Br)cc2)cc1 | -6% | -3% | -18% | -2% | -6% | 3%
Cc1ccn2c(c1)nc(=S)n2C(=O)c1ccco1 | . | 10µM* | -2% | . | . | ?
COc1ccc(C2C(C(=O)OCC3CCCO3)=C(C)NC3=C2C(=O)CC(c2ccco2)C3)cc1O (centres undefined) | -20%[57.1 µM] | -17% | -11%[57.1 µM] | -16% | -11% | 56µM*
CC1C(=NO)C(C)C(c2ccc(N(C)C)cc2)NC1c1ccc(N(C)C)cc1 (centres undefined) | -8% | -5%[0.0925 µM] | 40µM* | 29% | -1% | -29%
CCN(CC)S(=O)(=O)c1cc(NC(=O)C2CCN(c3ncnc4sc(C)c(C)c34)CC2)ccc1Cl | -24% | 45µM* | -17% | 34% | -4% | .
C(=N\N1CCN(c2ccccn2)CC1)/c1ccccn1 | -21% | ? | -24% | -7% | -1% | -6%
O=C(CSc1nnc(CNc2ccc(F)cc2)o1)OC1CCCCC1 | ? | . | 4% | -15% | 21µM* | -4%
SMILES | JMJD2A Tudor inh | G9a block | BAZ2B block | HP1b chromo inh | PLK1 PBD block | Sfp inh
Cc1c(NC(=O)c2cc(-n3cnnc3)ccc2Cl)cccc1-c1nc2ccccc2o1 | -10% | 2.5µM* | -5% | 14% | -2% | -17%
CCOC(=O)N1CCN(C(=O)c2cc(OC)c(OC)c(OC)c2)CC1 | 7% | 14%[59 µM] | -4% | 37% | 3% | 6%
CN(C1CCCCC1)S(=O)(=O)c1ccc(C(=O)Nc2sc3c(c2C(N)=O)CC(C)(C)NC3(C)C)cc1 | ? | 12% | -13%[57.1 µM] | 32% | 34µM* | -5%
COc1ccc(/C=C/C(=O)OCC(=O)NC2CCCC2)cc1 | -4% | 15%[12.7 µM] | 3% | 33% | -6% | .
COc1ccccc1Nc1ccc(Nc2ccccc2OC)nn1 | ? | 50µM* | -34% | -17% | -1% | 11%
COc1ccc2nc3oc(C(=O)N4CCN(c5cccc(Cl)c5)CC4)cc3cc2c1 | 5% | ? | -17% | 16% | 5% | 11µM*
CN(C)c1ccc(N=Nc2nc3ccccc3n2C)cc1 | 10µM* | ? | 2.8µM* | 14µM* | 2% | -17%
O=C(CSc1nc2ccccc2s1)Nc1ccc(N2CCOCC2)c(Cl)c1 | -22% | 7.1µM* | 4% | 23% | -3% | -11%
Cc1nc2ncccn2c1-c1csc(Nc2ccc(N(C)C)cc2)n1 | 28µM* | 7.9µM* | 32µM* | ? | -18% | ?
O=C(O)c1ccc(S(=O)(=O)Nc2cccc(CP(=O)(c3ccccc3)c3ccccc3)c2)cc1 | -8% | ? | -19% | 30% | -13% | 16%
CC(=O)Nc1cccc(-c2ccnc3c2CC(C)(C(=O)Nc2cccc(NS(C)(=O)=O)c2)O3)c1 (centres undefined) | . | . | . | . | -1% | .
Cc1ccccc1C(=O)Oc1ccc(Br)cc1C(=S)N1CCCC1 | -8% | 45µM* | -1% | 16% | -18% | -1%
COc1c(C)c2c(c(O)c1CC=C(C)CCC(=O)OCCN1CCOCC1)C(=O)OC2 | . | 12%[59 µM] | . | . | . | 4%
CCn1c(=O)cc(OCC(=O)N2CCCC2)c2ccccc21 | ? | ? | 9% | 12% | 27µM* | 15%
CCN(CC)CCN(C(=O)CCS(=O)(=O)c1ccccc1)c1nc2cc3c(cc2s1)OCO3 | -23% | 45µM* | -14% | 46% | -15% | -12%
O=[N+]([O-])c1ccc(S(=O)(=O)N(CCCN2CCOCC2)Cc2cccs2)cc1 | 79µM* | 35µM* | 50µM* | 7% | -2% | -8%
CCOC(=O)c1c(NC(=O)/C=C/c2ccc(OCC)c(OC)c2)sc2c1CCC2 | 10% | 28%[59 µM] | 0% | 39% | . | .
O=C(NC(=S)NC(CO)Cc1ccccc1)c1ccc(F)cc1 (centres undefined) | -23% | 51% | 8% | 15% | -4% | 8%
COc1ccc(N2CCN(C(CNC(=O)c3ccc(C)cc3)c3ccc4c(c3)OCO4)CC2)cc1 (centres undefined) | 28µM* | 8.9µM* | 20µM* | -18%[57 µM] | . | .
